From PubChem
In the library only some 7.3% were active in any assay of this set; here they are far more common.
NPC1 prom act: qHTS Assay for NPC1 Promoter Activators; AID 485313, 2010; hit rate 2.4% among 320,000; Potency, µM (highest dose often 9.22 µM), most hits filed as activators; Huh7 NPC1 promoter luciferase reporter, 24 h; further: nearly all actives have a fitted effect of over 60% in size
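Stably transfected Huh7 (NPC1 promoter→luciferase), 1500 cells/well in Opti-MEM + 10% FBS, 2 h settle, then compound 24 h at 37 °C. Luminescence after 10 min with Amplite reagent.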
FLuc modulator: qHTS profiling assay for firefly luciferase inhibitor/activator using purifed enzyme and Km concentrations of substrates (counterscreen for miR-21 project); Potency, µM (top dose mostly 57.5 µM), actives largely listed as inhibitors; purified FLuc, Km substrates, luminescence inhibition; hit rate 6.9% among 360,000; Luciferin 4-monooxygenase (Photinus pyralis), P08659; further: nearly all actives have a fitted effect of over 55% in size
Target sequence (P08659 whole entry, looked up): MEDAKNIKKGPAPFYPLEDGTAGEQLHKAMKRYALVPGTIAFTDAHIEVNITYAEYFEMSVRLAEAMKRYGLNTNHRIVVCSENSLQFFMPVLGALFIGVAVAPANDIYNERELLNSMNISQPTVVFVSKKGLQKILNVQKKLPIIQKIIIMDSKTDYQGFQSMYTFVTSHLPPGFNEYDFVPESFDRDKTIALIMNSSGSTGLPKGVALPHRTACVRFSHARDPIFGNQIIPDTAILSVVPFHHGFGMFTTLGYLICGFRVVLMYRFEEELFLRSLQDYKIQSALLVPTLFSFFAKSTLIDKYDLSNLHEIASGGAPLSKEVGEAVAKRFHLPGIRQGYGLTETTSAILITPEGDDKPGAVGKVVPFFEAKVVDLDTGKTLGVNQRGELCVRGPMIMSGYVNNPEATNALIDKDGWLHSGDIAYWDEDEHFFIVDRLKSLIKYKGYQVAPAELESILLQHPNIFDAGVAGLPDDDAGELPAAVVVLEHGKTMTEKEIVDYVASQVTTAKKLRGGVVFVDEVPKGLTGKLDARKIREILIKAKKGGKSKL
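Biochemical qHTS of compounds, final roughly 60 µM downward over six points, against 10 nM purified firefly luciferase using Km concentrations of substrates (10 uM D-luciferin, 10 uM ATP) in Tris acetate pH 7.5 buffer; luminescence output.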
Rab9 promoter act: qHTS Assay for Rab9 Promoter Activators. Potency, µM (doses to about 9.22 µM), actives largely listed as activators. Huh7 Rab9 promoter-luciferase reporter, luminescence, 24 h. hit rate 2.8% among 320,000. AID 485297, 2010; further: nearly all actives have a fitted effect of over 60% in size
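Stable Rab9-luc Huh7, 1500 cells/well, 2 h settle; cmpd in DMSO, 24 h, 37 °C/5% CO2; luciferase reagent 10 min RT; luminescence.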
ELG1 genotox: qHTS screen for small molecules that induce genotoxicity in human embryonic kidney (HEK293T) cells expressing luciferase-tagged ELG1 | HEK293T ELG1-luciferase reporter, luminescence, 16 h | Potency, µM (titrated, usually from 46 µM), usual class: activators | hit rate 1.3% among 330,000; further: nearly all actives have a fitted effect of over 60% in size
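Step 1: seed 2,000 HEK293T ELG1-luciferase cells per well. Step 2: add compound or DMSO, incubate 16 hr at 37 °C. Step 3: ONE-Glo, 30 min at room temperature, read luminescence.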
p53 reactivation: qHTS assay for re-activators of p53 using a Luc reporter. Potency, µM (doses to about 92.2 µM), hits mostly activators. AID 504706, 2011. H1299 p53-A138V BP100-luciferase reporter, luminescence, 24 h. hit rate 0.063% among 320,000; further: nearly all actives have a fitted effect of over 45% in size
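H1299 (p53-null), stable ts p53-A138V + BP100-Luc; 1000 cells/well, Opti-MEM/10% FBS; cpd 4 pt, 1:5; 24 h, 37 deg C, 5% CO2; detection reagent 10 min RT; luminescence.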
SMN2 splice up: qHTS Assay for Enhancers of SMN2 Splice Variant Expression | HEK293 SMN2-luciferase splicing reporter, luminescence, 30-36 h | Potency, µM (top dose mostly 46.1 µM), most hits filed as activators | hit rate 2.8% among 210,000; further: nearly all actives have a fitted effect of over 55% in size
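qHTS luciferase splicing reporter: luminescence rises when SMN2 exon 7 is included in transfected HEK293 cells. Compound exposure lasted 30-36 h at 37C, with 4.5 mM final sodium butyrate as control, followed by a ONE-Glo read.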
Numbers stand for hits; 0 = inactive; ? = inconclusive; - = not tested or not shown; [ ] = remark or other dose. The call rests on the fitted dose curve; in most records, active means well fitted curve in the direction sought with a large enough effect; inconclusive means small, poorly fitted or top-dose-only effect, or another doubt; inactive means no such curve, though single readings can be large; an effect the other way counts as inactive or inconclusive.

SMILES	NPC1 prom act	FLuc modulator	Rab9 promoter act	ELG1 genotox	p53 reactivation	SMN2 splice up
O=[N+]([O-])c1ccccc1N/N=C\c1ccccc1Cl	?	0.67µM	2.8µM	?	0	7.9µM
N#Cc1ccc(CN2CCCC3(CCN(S(=O)(=O)c4ccccc4)CC3)C2)cc1	-	-	-	-	-	0
CCOc1ccc(NC(=O)Cn2nc(CC)n3c(cc4sccc43)c2=O)cc1	-	0	-	-	-	0
CCOC(=O)C1CCN(c2c(Nc3ccc4c(c3)OCCO4)c(=O)c2=O)CC1	0	21µM	0	?	?	0
CC(C)(O)P(=O)(O)CCc1ccccc1	0	0	0	0	0	-
Nc1ccc(C(=O)Oc2ccc([N+](=O)[O-])cc2)cc1	0	3.4µM	0	?	0	-
Cc1cc(O)c(-c2cc(C(=O)Nc3cccnc3)[nH]n2)cc1C	0.25µM	1.9µM	1µM	3.7µM	0	-
c1ccc(CSc2ccc(-c3ccccn3)nn2)nc1	2.82µM	?	2.51µM	?	?	11.2µM
Cc1ccc(Nc2ncnc3c2oc2ccccc23)cc1	2.5µM	3.4µM	2µM	7.3µM	?	13µM
COc1ccc(CN2C(=O)c3ccccc3C(/C=N\OCc3ccc(C)cc3)C2=O)cc1 (centres undefined)	0	17µM	0	0	0	0
CCCn1c2ccccc2c2cnn(CC(=O)NCCCN(Cc3ccccc3)C(C)C)c(=O)c21	-	0	-	-	-	-
Cc1ccc2cccc(NC(=O)COc3ccccc3[N+](=O)[O-])c2n1	-	0	-	-	-	-
Cc1cccc(C)c1-n1ncc(C(=O)N2CCN(c3ccccn3)CC2)c1C1CCN(C(=O)OC(C)(C)C)CC1	-	0	-	-	-	-
CCCc1nnc(NC(=O)c2cc3ccccc3o2)s1	3.55µM	13.5µM	3.98µM	0	0	-
Cc1cccc(/C=N/NC(=O)c2cccc(Cl)c2)n1	0	?	0	0	0	-
Cc1cccc(NC(=O)Cn2cc(C(=O)C3CCCCC3)c3ccccc32)c1	-	0	-	-	-	0
O=C(OCC(=O)N1CCCCCC1)c1ccc(F)cc1F	0	13µM	3.5µM	0	0	-
CCOC(=O)c1c(C)oc2nc(C)nc(NCCCN3CCN(c4cccc(C)c4)C(C)C3)c12 (centres undefined)	-	0	-	-	-	-
CC1CCN(S(=O)(=O)c2ccc3c(c2)c(=O)c(C(=O)NC(C)c2ccccc2)cn3C)CC1 (centres undefined)	-	0	-	-	-	0
CCc1ccc(NC(=O)c2cccc(N3CCCS3(=O)=O)c2)cc1	-	12µM	-	-	-	-
Cc1ccc(/C=C/C(=O)Nc2cccc3cccnc23)o1	0	17µM	0	0	0	0
COc1ccc2c(c1)sc1nc(-c3ccccc3)cn12	0	0.0338µM	?	?	0	0.398µM
N#Cc1ccc(C(=O)NC(=S)N2CCN(C=O)CC2)cc1	-	-	-	0	0	-
Cc1nc2cc(NC(=O)N3c4ccccc4CC3C)ccc2o1 (centres undefined)	0.79µM	6µM	0.89µM	3.3µM	?	11µM
O=c1[nH]c2ccccc2c2nc3ccccn3c12	?	17µM	?	?	?	0
SMILES	NPC1 prom act	FLuc modulator	Rab9 promoter act	ELG1 genotox	p53 reactivation	SMN2 splice up
COc1c(C)cccc1C(=O)Nc1ccc(N2CCOCC2)c(Cl)c1	1.58µM	6.75µM	3.16µM	8.2µM	?	11.2µM
Nc1nc(-c2ccc(-c3ccccc3)cc2)cs1	0.79µM	2.4µM	0.4µM	?	0	0.5µM
CC(C)(C)c1csc(NC(=O)c2ccc(Br)o2)n1	?	27µM	?	0	?	-
NC(=O)c1ccsc1NC(=O)COc1ccccc1	?	12µM	3.16µM	8.91µM	?	12.6µM
CC(C)C(=O)N1c2nc(-c3ccco3)nn2C2(CCCCC2)[C@@H]2CCCC[C@@H]21	-	0	-	-	-	-
CCCn1c(O)c(N=Nc2ccc3ccccc3n2)c2ccccc21	1µM	8.49µM	0.708µM	?	?	?
Cc1ccc(-c2ccc(SCC(=O)Nc3cc(C)on3)nn2)cc1	0	0	?	0	0	0
CCOc1ccc(-c2nnc(SCC(=O)Oc3ccccc3)o2)cc1	-	0	-	-	-	-
Cc1ccc(CN2CCSc3ccc(C(=O)Nc4ccc(Cl)cc4)cc32)cc1	-	?	-	-	-	11µM
CC(=O)Nc1ccc(-c2cc(C(=O)O)c3cc4ccccc4cc3n2)cc1	-	-	-	-	-	0[9.22 µM]
Cc1ccc(OCC(=O)Nc2ccc3nc(SCC(=O)N4CCCC4)sc3c2)cc1	-	0	-	-	-	-
CC(C)NS(=O)(=O)c1ccc(NC(=O)C(C)OC(=O)CCC(=O)c2cccs2)cc1 (centres undefined)	0	0	0	0	0	-
COc1ccc(NC(=O)CN(C)C(=O)c2ccc(-c3ccccc3Cl)o2)cc1	0	24µM	0	0	0	-
S=C(NCCCc1ccccc1)NC1CCCCC1	0	0	0	0	?	-
Cc1cc(/C=C2\NC(=S)N(C)C2=O)ccc1N1CCCC1	?	7.6µM	3.5µM	?	0	-
O=[N+]([O-])c1ccc(O)c(/C=N/Nc2ccccc2Cl)c1	1.4µM	4.8µM	?	?	0	13µM
Cc1ccc(NC(=O)n2ncc3c(C)cccc32)cc1F	?	1.5µM	0.79µM	?	?	-
CN1CCCN(C(=O)c2ccc(Cl)s2)CC1	0	0	0	0	0	-
COc1cc(OC)c(C(=O)O/N=C(\N)c2ccccc2)cc1OC	0	0	0[1.84 µM]	0	0	-
COC(=O)C1C(=O)c2c([nH]c(C(=O)OCC3CCCO3)c2C)CC1C (centres undefined)	0	8.5µM	?	9.2µM	?	?
COc1cccc(C(=O)Nc2nc(-c3ccc4c(c3)OCO4)cs2)c1	0	17µM	0	0	0	0
S=C(NCc1ccco1)Nc1ccc(Br)cc1Cl	0	26.9µM	?	?	0	0
COc1ccc(C(=O)N2CCC3(CCCN(Cc4ccccc4)C3)CC2)cc1	-	-	-	-	-	0
NC(=S)Cc1nc2n(n1)Cc1ccccc1-2	0	0	0	0	0	0
COc1ccccc1C(=O)N=c1sc2c(C)ccc(OC)c2n1C	?	15.1µM	0	?	0	-
c1ccc(-n2ncc3c(NC4CCCC4)ncnc32)cc1	-	4.8µM	-	-	-	-
CC(NC(=O)c1cccc(Cn2cc([N+](=O)[O-])cn2)c1)c1ccc(C(C)(C)C)cc1 (centres undefined)	0	0	0	0	0	0
CCCc1ccc(OCC(=O)Nc2cc(S(=O)(=O)CC)ccc2O)cc1	0	27µM	0	0	0	-
COC(=O)Cc1ccc(OCc2ccc(Cl)nc2)cc1	2.5µM	15µM	?	?	0	-
